Measurements from ChEMBL document CHEMBL3988442, “University of Dundee, Small-Polar-MMV Screening Library” (2021).
In all, about 38,000 compounds went through this assay and about 1,200 (3.2%) showed an effect of 50% or more. The median lay at about -58%. What follows is part of a selection rich in strong results, with near analogues and random picks from the rest.

tested on: Plasmodium falciparum; assay: Calibr Malaria Delayed Death Assay SOP; assay type: functional, organism-based; design: scale not given: in the data most compounds retested in dose-response had high values; settings: concentration 4.99e-06 (unit not given; other assays of the set use mol/L)

| Compound | Percent Effect [%] |
| --- | --- |
| CC(N)Cc1ccccc1Sc1ccc(O)cc1.CC(N)Cc1ccccc1Sc1ccc(O)cc1.O=C(O)C(=O)O (stereo unspecified) | 71.69 |
| Cc1cc(F)ccc1N1CCCC(NC(=O)CCCn2ccnc2)C1 (stereo unspecified) | -46.83 |
| COCCN(Cc1ccccc1)C(=O)c1cnn(C)c1C | -75.6 |
| Fc1cccc(C2(CNC3CCOC4(CCOCC4)C3)CCOCC2)c1 (stereo unspecified) | 39.6 |
| COc1cccc(CN2CCCCCC2c2sccc2C)c1O (stereo unspecified) | -12.07 |
| CCN(C)C(=O)c1cccc(C(=O)N(C)Cc2cccc(O)c2)c1 | -54.27 |
| COc1cc2nc(NCc3cc(C)on3)nc(N)c2cc1OC | 61 |
| N#Cc1c(Cl)nsc1NCCCN1C(=O)COc2ccccc21 | 55.67 |
| Cc1c(C)n(CC(O)CN2CCCCCC2)c2c(Cl)cccc12 (stereo unspecified) | 50.38 |
| CNC(=O)CN1CCC(OCc2ccc(Cl)c(Cl)c2)CC1 | 0.3675 |
| COc1cccc(CN2CCCCCC2c2cccc(C)c2)c1O (stereo unspecified) | 56.55 |
| CC(C)OCCCNC(=O)c1cccnc1N1CCOCC1 | -113.7 |
| COc1ccc(-c2ccnc(N)c2)c(OC)c1 | -94.95 |
| COc1ccc(CCNC(C)c2ccc3[nH]c(=O)[nH]c3c2)cc1OC (stereo unspecified) | -75.57 |
| O=C(c1ccccn1)N1CCc2ncnc(-c3ccncc3)c2CC1 | -17.27 |
| CC(NCCn1cccn1)c1cc(F)ccc1F (stereo unspecified) | 0.142 |
| COc1c(CNC2CCN(C(=O)C(C)C)CC2)c(C(C)C)nn1C | -79.75 |
| O=C(O)C(F)(F)F.c1ccc2c(c1)N(CC1CCOC1)CC21CCN(c2cnccn2)CC1 (stereo unspecified) | 68.42 |
| CCS(=O)(=O)NCc1cccnc1N1CCCC(O)C1 (stereo unspecified) | -44.06 |
| CN(Cc1ccc([S+](C)[O-])cc1)c1cncc(Br)c1 (stereo unspecified) | -68.65 |
| CC[C@H](C)[C@@H](CO)NC(C)Cc1ccccc1F (stereo partly specified) | 48.98 |
| Cc1ccc(CN(Cc2ccccn2)C(=O)[C@H]2CC[C@@H](N)C2)s1 | -62.59 |
| CN1CCN(S(=O)(=O)c2cccnc2)c2cnccc21 | -116.1 |
| O=C(O)C(F)(F)F.O=C(O)C(F)(F)F.O=C(O)c1c(-c2ccncc2)ncc2c1CCN(CC1CCOC1)C2 (stereo unspecified) | -34.25 |

| Compound | Percent Effect [%] |
| --- | --- |
| CC(C)c1ncc2c(n1)CN(CCCc1nc3ccccc3o1)CC2 | 69.07 |
| CC1(C)CC(N(Cc2ccncc2)Cc2cccnc2)CC(C)(C)N1.O=C(O)CC(O)(CC(=O)O)C(=O)O | 22.16 |
| COc1ccc(-c2c(C)nn3c(=N)c(C#N)n[nH]c23)cc1OC | 87.26 |
| CC(C)n1cc(N2CC(C(=O)N3CCc4ccccc4C3)CC2=O)cn1 (stereo unspecified) | -62.91 |
| CC1CCN(CC(O)Cn2cnc3ccc(Cl)cc3c2=O)CC1 (stereo unspecified) | 28.19 |
| CCOC(=O)CSc1nnc(C(N)CC(C)C)o1.Cl (stereo unspecified) | -109.2 |
| CCS(=O)(=O)N1CCC2(CC1)CN(CC1CCOC1)c1ccccc12.O=C(O)C(F)(F)F (stereo unspecified) | 19.88 |
| Cc1cnc(N2CCC3(CCN(CC4CC4)C3=O)CC2)nc1 | -170.6 |
| CCOC(=O)COc1nc(CC(C)C)c2c(c1C#N)CCC2 | -73.52 |
| Cc1cnn(CC2CN(Cc3nc(C4CC4)no3)CCO2)c1 (stereo unspecified) | -0.1422 |
| CC(Cn1cccn1)NCc1csc(Cc2ccccc2)n1 (stereo unspecified) | 5.726 |
| Cc1c(C(=O)N(C)C)cccc1N(C)S(C)(=O)=O | -103.2 |
| CN(Cc1nccs1)C1CCN(c2ncccn2)CC1 | -79.31 |
| Cc1ccc(S(=O)(=O)N2CCCCC(N3CCN(C)CC3)C2)cc1F (stereo unspecified) | 37.26 |
| COc1ncccc1CNCc1c(C(C)C)nn(C)c1OC | -36.33 |
| CCCN(Cc1cccnc1)C1CC(C)(C)NC(C)(C)C1.O=C(O)CC(O)(CC(=O)O)C(=O)O | 76.54 |
| COc1ncccc1CNCc1c(C(C)C)nn(C)c1Cl | 51.46 |
| Cc1ccc(N2CC[C@H]3C[C@H](C(=O)NCc4ccco4)O[C@H]3C2)nn1.O=C(O)C(F)(F)F | -18.7 |
| c1ccc2oc(CCCN3CCc4cncnc4C3)nc2c1 | -82.49 |
| Cc1ccc(CN2CCCC3(CCN(Cc4ccc(C)o4)C3)C2)o1 (stereo unspecified) | 14.98 |
| O=C(O)C(F)(F)F.O=C1C[C@H]2[C@@H](CCN2C(=O)c2ccoc2)N1CCN1CCOCC1 | -16.54 |
| CC(C)Nc1nc2c(cc1C(=O)O)CCN(Cc1ccsc1)CC2.O=C(O)C(F)(F)F.O=C(O)C(F)(F)F | -107.1 |
| CCCC(O)CN1CCC(=O)N(C)Cc2cc(F)ccc21 (stereo unspecified) | -57.01 |
| CC1CN(Cc2ccccc2)CCCN1CCCS(C)(=O)=O (stereo unspecified) | 50.52 |

| Compound | Percent Effect [%] |
| --- | --- |
| Cc1ncc(CN(C)CCO)c2cc(C(=O)c3ccc(Br)cc3)oc12.Cl | 47.82 |
| CCN1C(=O)CCCC12CCCN(C(=O)c1conc1C)C2 (stereo unspecified) | -139.9 |
| Cc1ccc(CN2CCc3onc(COc4cccnc4)c3C2)s1.O=C(O)C(F)(F)F.O=C(O)C(F)(F)F | 3.567 |
| Cc1noc(C2CCC3(CCN(C(=O)c4ccncn4)CC3)O2)n1 (stereo unspecified) | -45.98 |
| CN1CCCC2(CCN(S(=O)(=O)c3ccc(-c4cnco4)s3)C2)C1=O (stereo unspecified) | -20.09 |
| CC(C)NC(=O)CC1CC2(CCN(S(C)(=O)=O)CC2)c2ccccc21 (stereo unspecified) | -30.05 |
| Cc1nc2ccnn2c(C)c1CCC(=O)N1CCSCC1 | -118.8 |
| O=C(c1cccc2c1OCCO2)N1CCCC(n2cccn2)C1 (stereo unspecified) | -57.7 |
| COc1ccc(-c2nnsc2C(=O)N2CCOCC2)cc1 | -93.54 |
| Cc1nn(C)c(Oc2ccccc2)c1CNC1CCCCNC1=O (stereo unspecified) | -0.05055 |
| CN(Cc1ccncc1)C1COC2(CCN(Cc3nccn3C)CC2)C1.O=C(O)C(F)(F)F.O=C(O)C(F)(F)F.O=C(O)C(F)(F)F (stereo unspecified) | -27.83 |
| O=C(O)C(F)(F)F.O=C(c1ccc(O)cc1)N1C[C@@H]2OCCN(c3ncccn3)[C@@H]2C1 | 6.308 |
| Cc1cc(S(=O)(=O)N2CCC(S(C)(=O)=O)C2)ccc1F (stereo unspecified) | -26.98 |
| CC(C)CNC(=O)c1cn(C)c(=O)c2ccccc12 | -112.9 |
| Cc1nccn1CCCC(=O)N1CCC2(CCC(=O)N(C(C)C)C2)CC1 | -32.26 |
| c1cnc(N2CCCC(c3cncc(-n4ccnc4)n3)C2)nc1 (stereo unspecified) | -26.3 |
| COc1ccccc1CN(C)C(=O)CN1CC(n2nc(C)cc2C)C1 | 77.58 |
| O=S(=O)(c1cc(F)ccc1F)N1CCCC1c1ccco1 (stereo unspecified) | -139.7 |
| N#Cc1cnc(NCCCN2C(=O)COc3ccccc32)c(Cl)c1 | -83.56 |
| O=C(c1ccco1)N1Cc2nccn2CC(Cn2ncccc2=O)C1 (stereo unspecified) | -89.1 |
| CN(Cc1ccc(-n2cccn2)cc1)c1cc(N)nc(N)n1 | 39.62 |
| CC(C)N1CCC(Cc2cc(-c3cc(F)ccc3C(=O)O)ncn2)C1 (stereo unspecified) | -123.1 |
| NCc1ccccc1Sc1ccc(O)cc1.O=C(O)/C=C\C(=O)O | 55.63 |
